We go through eight compounds from PubChem BioAssay (NCI).

Test [1] is described as follows: NCI Yeast Anticancer Drug Screen. Data for the rad50 strain (AID 155).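 Also: 0% = growth of vehicle-only cultures of the same strain.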 The note with it: S. cerevisiae rad50 strain growth inhibition, stronger effect = higher value. The gist of the method:
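Yeast carrying a defined DNA repair defect were exposed to test compounds, and growth was compared with vehicle-treated controls to give percent inhibition.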

Test [2] in a line: NCI Yeast Anticancer Drug Screen. Data for the mec2-1 strain (AID 157). The conditions noted are these: S. cerevisiae mec2-1 strain, stronger effect = higher value. The gist of the method: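 Readout is yeast growth inhibition, normalised to vehicle-treated controls, in the mec2-1 strain exposed to compound.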
A short description of test [3]: NCI Yeast Anticancer Drug Screen. Data for the sgs1 mgt1 strain (AID 161).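 Also: 0% = growth of cultures given vehicle only.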 The note with it: S. cerevisiae sgs1 mgt1 strain, stronger effect = higher value. The method, boiled down:
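Compounds are added to genetically altered yeast, and growth is compared with cultures given vehicle alone to give percent inhibition.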

Test [4] in a line: NCI Yeast Anticancer Drug Screen. Data for the cln2 rad14 strain (AID 165).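 Also: 0% = growth equal to vehicle treated cultures.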 The conditions noted are these: S. cerevisiae cln2 rad14 strain, stronger effect = higher value. The gist of the method: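 Relative to vehicle controls, growth inhibition of compound-treated cln2 rad14 yeast was recorded.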
A short description of test [5]: NCI Yeast Anticancer Drug Screen. Data for the bub3 strain (AID 167). The conditions noted are these: S. cerevisiae bub3 mutant strain, stronger effect = higher value. The method, boiled down:
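Compounds were applied to a genetically altered yeast strain carrying a cell-cycle control defect. Growth inhibition was scored against vehicle-treated controls.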

Test [6] in a line: NCI Yeast Anticancer Drug Screen. Data for the mlh1 rad18 strain (AID 175). The conditions noted are these: S. cerevisiae mlh1 rad18 strain growth inhibition, stronger effect = higher value. The gist of the method: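 Test agents were incubated with a yeast strain of defined genotype (DNA damage repair defect). Inhibition of growth was derived by comparison with vehicle-exposed cultures.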

Where [7] appears, read: at 5.0 µM (retest, dose inferred, filed as 0.5).
Where [8] appears, read: at 50.0 µM (retest, dose inferred, filed as 5.0).

Values joined by “and” are separate entries in the source; they are usually repeats but may differ in a detail not shown here. Equal values may be shown once. About 79,000 compounds went through this panel and 15% of them were active in at least one assay; those are over-represented in the sample as a whole. Where a structure was tested more than once in an assay, its records may differ in their call. Active and inactive are the calls of the source. Rule as the data show it: active = growth inhibition above about 70%; inactive = the rest.

Turning to `CCCc1cc(=O)oc2c3c(c4c(c12)OC(C)(C)CC4)O[C@@H](C)[C@H](C)[C@H]3O`, the growth inhibition in test [1] (setting [7]) is 8% (inactive); in test [1] (setting [8]) it was 90% (active); in test [1] (at 50.0 µM), -6.95% (inactive) and 80.1% (active); in test [2] (setting [7]) it was -20% (inactive); in test [2] (setting [8]) it was 95% (active); in test [2] (at 50.0 µM) it was -18.8% (inactive) and 90% (active). In addition, the growth inhibition in test [3] (setting [7]) was -1% (inactive); in test [3] (setting [8]), 93% (active); in test [3] (at 50.0 µM), 3.65% (inactive) and 89.6% (active); in test [4] (setting [7]) it was 21% (inactive); in test [4] (setting [8]) it was 94% (active); in test [4] (at 50.0 µM), 10.9% (inactive) and 88.7% (active). Besides, the growth inhibition in test [5] (setting [7]) is 0% (inactive); in test [5] (setting [8]) it was 92% (active); in test [5] (at 50.0 µM), 16.3% (inactive) and 87.8% (active); in test [6] (setting [7]), -6% (inactive); in test [6] (setting [8]), 93% (active); in test [6] (at 50.0 µM) it was 8.05% (inactive) and 85.9% (active).
Turning to `OCCNc1nc(NCCO)c2nc(-c3ccccc3)c(-c3ccccc3)nc2n1`, the growth inhibition in test [1] (setting [7]) is 8% (inactive) and -2% (inactive); in test [1] (setting [8]), 61% (inactive) and 43% (inactive); in test [1] (at 50.0 µM), -2.2% (inactive) and 58% (inactive); in test [2] (setting [7]) it was -3% (inactive) and 1% (inactive); in test [2] (setting [8]), 45% (inactive); in test [2] (at 50.0 µM), -0.45% (inactive) and 43.8% (inactive). The growth inhibition in test [3] (setting [7]) was -9% (inactive) and 0% (inactive); in test [3] (setting [8]), 88% (active) and 51% (inactive); in test [3] (at 50.0 µM), 0.6% (inactive) and 57.6% (inactive); in test [4] (setting [7]), 6% (inactive) and -2% (inactive); in test [4] (setting [8]), 37% (inactive) and 32% (inactive); in test [4] (at 50.0 µM), -7.45% (inactive) and 49.8% (inactive). Further, the growth inhibition in test [5] (setting [7]) was 6% (inactive) and -1% (inactive); in test [5] (setting [8]), 61% (inactive) and 43% (inactive); in test [5] (at 50.0 µM), -0.8% (inactive) and 41.7% (inactive); in test [6] (setting [7]) it was 5% (inactive) and -1% (inactive); in test [6] (setting [8]) it was 89% (active) and 52% (inactive); in test [6] (at 50.0 µM), 16.5% (inactive) and 61.2% (inactive).
As for `O=S(=O)(c1ccc(F)cc1)c1ccc(F)cc1`, the growth inhibition in test [1] (setting [7]) was -4% (inactive); in test [1] (setting [8]), -4% (inactive); in test [1] (at 50.0 µM) it was -4.4% (inactive) and 11.7% (inactive); in test [2] (setting [7]), 10% (inactive); in test [2] (setting [8]) it was 19% (inactive); in test [2] (at 50.0 µM), -35.6% (inactive) and -12.2% (inactive). For the same compound, the growth inhibition in test [3] (setting [7]) is -6% (inactive); in test [3] (setting [8]), -1% (inactive); in test [3] (at 50.0 µM), -3.8% (inactive) and -3.55% (inactive); in test [4] (setting [7]), -5% (inactive); in test [4] (setting [8]) it was -7% (inactive); in test [4] (at 50.0 µM) it was 3.2% (inactive) and 47.4% (inactive). The growth inhibition was -1% (inactive) in test [5] (setting [7]); 0% (inactive) in test [5] (setting [8]); -4.15% (inactive) and 19.1% (inactive) in test [5] (at 50.0 µM); 3% (inactive) in test [6] (setting [7]); 10% (inactive) in test [6] (setting [8]); 6.7% (inactive) and 35.2% (inactive) in test [6] (at 50.0 µM).
As for `Cn1c(N)nc(=O)c2[nH]cnc21`, the growth inhibition was -1% (inactive) in test [1] (setting [7]); -1% (inactive) in test [1] (setting [8]); -4.3% (inactive) in test [1] (at 50.0 µM); -1% (inactive) in test [2] (setting [7]); -2% (inactive) in test [2] (setting [8]); 11.8% (inactive) in test [2] (at 50.0 µM). Moreover, the growth inhibition in test [3] (setting [7]) is -3% (inactive); in test [3] (setting [8]), -4% (inactive); in test [3] (at 50.0 µM), 6.9% (inactive); in test [4] (setting [7]), 2% (inactive); in test [4] (setting [8]) it was -3% (inactive); in test [4] (at 50.0 µM) it was 86.8% (active). In addition, the growth inhibition in test [5] (setting [7]) is 1% (inactive); in test [5] (setting [8]), -3% (inactive); in test [5] (at 50.0 µM) it was -9.25% (inactive); in test [6] (setting [7]), -3% (inactive); in test [6] (setting [8]), 0% (inactive); in test [6] (at 50.0 µM), -17.2% (inactive).
With `O=C1C=C(O)c2ccccc2C1=O.[Ag]`, the growth inhibition is 99% (active) in test [1] (setting [7]); 99% (active) in test [1] (setting [8]); 88.8% (active) and 99.5% (active) in test [1] (at 50.0 µM); 100% (active) in test [2] (setting [7]); 99% (active) in test [2] (setting [8]); 75% (active) and 99.5% (active) in test [2] (at 50.0 µM). Further, the growth inhibition was 99% (active) in test [3] (setting [7]); 99% (active) in test [3] (setting [8]); 96.4% (active) and 99.4% (active) in test [3] (at 50.0 µM); 100% (active) in test [4] (setting [7]); 99% (active) in test [4] (setting [8]); 66.2% (inactive) and 99% (active) in test [4] (at 50.0 µM). Moreover, the growth inhibition is 99% (active) in test [5] (setting [7]); 99% (active) in test [5] (setting [8]); 86.3% (active) and 99.3% (active) in test [5] (at 50.0 µM); 99% (active) in test [6] (setting [7]); 99% (active) in test [6] (setting [8]); 87.5% (active) and 99.2% (active) in test [6] (at 50.0 µM).
On to `Oc1ccc(Cc2ccccc2)cc1`, for which the growth inhibition in test [1] (setting [7]) is 1% (inactive); in test [1] (setting [8]) it was 14% (inactive); in test [1] (at 50.0 µM), 63.6% (inactive); in test [2] (setting [7]), -3% (inactive); in test [2] (setting [8]), 14% (inactive); in test [2] (at 50.0 µM) it was 34% (inactive). Also, the growth inhibition was -4% (inactive) in test [3] (setting [7]); 15% (inactive) in test [3] (setting [8]); 23.8% (inactive) in test [3] (at 50.0 µM); -5% (inactive) in test [4] (setting [7]); -12% (inactive) in test [4] (setting [8]); -18.6% (inactive) in test [4] (at 50.0 µM). The growth inhibition in test [5] (setting [7]) is -2% (inactive); in test [5] (setting [8]), 6% (inactive); in test [5] (at 50.0 µM), 42.2% (inactive); in test [6] (setting [7]), 2% (inactive); in test [6] (setting [8]) it was 11% (inactive); in test [6] (at 50.0 µM) it was 72.2% (active).
Take `O=C(N/C=C/C=C/Sc1ccccc1)OCc1ccccc1`: the growth inhibition in test [1] (setting [7]) was 6% (inactive); in test [1] (setting [8]), 97% (active); in test [1] (at 50.0 µM), 0.05% (inactive); in test [2] (setting [7]), -6% (inactive); in test [2] (setting [8]), 98% (active); in test [2] (at 50.0 µM), 21.8% (inactive). In addition, the growth inhibition in test [3] (setting [7]) was -20% (inactive); in test [3] (setting [8]) it was 98% (active); in test [3] (at 50.0 µM), 38.6% (inactive); in test [4] (setting [7]), 23% (inactive); in test [4] (setting [8]), 97% (active); in test [4] (at 50.0 µM) it was -4.35% (inactive). The growth inhibition in test [5] (setting [7]) was 5% (inactive); in test [5] (setting [8]), 99% (active); in test [5] (at 50.0 µM) it was 2.2% (inactive); in test [6] (setting [7]), -8% (inactive); in test [6] (setting [8]), 98% (active); in test [6] (at 50.0 µM), 17.6% (inactive).
As for `O=Cc1cc(Br)ccc1O`, the growth inhibition in test [1] (setting [7]) was 21% (inactive) and 9% (inactive); in test [1] (setting [8]), 97% (active) and 85% (active); in test [1] (at 50.0 µM), 88.7% (active) and 95.2% (active); in test [2] (setting [7]), 7% (inactive) and 4% (inactive); in test [2] (setting [8]) it was 73% (active) and 77% (active); in test [2] (at 50.0 µM), 92.5% (active) and 98% (active). Further, the growth inhibition was 10% (inactive) and 4% (inactive) in test [3] (setting [7]); 73% (active) and 68% (inactive) in test [3] (setting [8]); 95.9% (active) and 96.3% (active) in test [3] (at 50.0 µM); 8% (inactive) and -3% (inactive) in test [4] (setting [7]); 61% (inactive) and 30% (inactive) in test [4] (setting [8]); 48.2% (inactive) and 69% (inactive) in test [4] (at 50.0 µM). Moreover, the growth inhibition was 6% (inactive) and -4% (inactive) in test [5] (setting [7]); 97% (active) and 88% (active) in test [5] (setting [8]); 91.7% (active) and 97.5% (active) in test [5] (at 50.0 µM); 17% (inactive) and 11% (inactive) in test [6] (setting [7]); 94% (active) and 93% (active) in test [6] (setting [8]); 97% (active) and 99% (active) in test [6] (at 50.0 µM).
